Results published in the supplement of paper PMC7411054.

Tests used:
Assay in all cases: phenotypically active (imaging signature differs from DMSO and reproducible) at any of 0.3-9 uM (binary (1 = active, 0 = inactive)); higher = active
Settings in all cases: treatment time: 24 h
A549-ACTB-RAB5A = system: A549-ACTB-RAB5A
How it was run: (§1)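 Fifteen reporter lines derived from A549, HepG2 and WPMY1 cells by gene editing, carrying BFP for segmentation plus GFP and RFP/FusionRed markers, were exposed to 0.3, 1, 3 or 9 µM for 24 h in four wells each and imaged live. Live-cell features from each well were normalised to solvent control wells. A well set counted as deviating when ≥3 of 4 wells lay beyond the 95th percentile of control Euclidean distances, and as reproducible when the median replicate Pearson correlation exceeded the 95th percentile of non-replicates. Phenotypic activity was assigned only when both criteria were met.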

A549-CANX-COX4 = system: A549-CANX-COX4
How it was run: as §1

A549-GM130-SQSTM1 = system: A549-GM130-SQSTM1
How it was run: as §1

A549-TP53BP1-CLTA = system: A549-TP53BP1-CLTA
How it was run: as §1

A549-TUBA1B-RELA = system: A549-TUBA1B-RELA
How it was run: as §1

HepG2-ACTB-RAB5A = system: HepG2-ACTB-RAB5A
How it was run: as §1

HepG2-CANX-COX4 = system: HepG2-CANX-COX4
How it was run: as §1

HepG2-GM130-SQSTM1 = system: HepG2-GM130-SQSTM1
How it was run: as §1

HepG2-TP53BP1-CLTA = system: HepG2-TP53BP1-CLTA
How it was run: as §1

HepG2-TUBA1B-RELA = system: HepG2-TUBA1B-RELA
How it was run: as §1

WPMY1-ACTB-RAB5A = system: WPMY1-ACTB-RAB5A
How it was run: as §1

WPMY1-CANX-COX4 = system: WPMY1-CANX-COX4
How it was run: as §1

WPMY1-GM130-SQSTM1 = system: WPMY1-GM130-SQSTM1
How it was run: as §1

WPMY1-TP53BP1-CLTA = system: WPMY1-TP53BP1-CLTA
How it was run: as §1

WPMY1-TUBA1B-RELA = system: WPMY1-TUBA1B-RELA
How it was run: as §1

Measured: phenotypically active

CN(C)CCc1c[nH]c2ccc(C[C@H]3COC(=O)N3)cc12 [zolmitriptan]
inactive: A549-ACTB-RAB5A 0 | A549-CANX-COX4 0 | A549-GM130-SQSTM1 0 | A549-TP53BP1-CLTA 0 | A549-TUBA1B-RELA 0 | HepG2-ACTB-RAB5A 0 | HepG2-CANX-COX4 0 | HepG2-GM130-SQSTM1 0 | HepG2-TP53BP1-CLTA 0 | HepG2-TUBA1B-RELA 0 | WPMY1-ACTB-RAB5A 0 | WPMY1-CANX-COX4 0 | WPMY1-GM130-SQSTM1 0 | WPMY1-TP53BP1-CLTA 0 | WPMY1-TUBA1B-RELA 0

Nc1nnc(-c2cccc(Cl)c2Cl)c(N)n1 [lamotrigine]
inactive: A549-ACTB-RAB5A 0 | A549-CANX-COX4 0 | A549-GM130-SQSTM1 0 | A549-TP53BP1-CLTA 0 | A549-TUBA1B-RELA 0 | HepG2-ACTB-RAB5A 0 | HepG2-CANX-COX4 0 | HepG2-GM130-SQSTM1 0 | HepG2-TP53BP1-CLTA 0 | HepG2-TUBA1B-RELA 0 | WPMY1-ACTB-RAB5A 0 | WPMY1-CANX-COX4 0 | WPMY1-GM130-SQSTM1 0 | WPMY1-TP53BP1-CLTA 0 | WPMY1-TUBA1B-RELA 0

CC(=O)OC(C)C[N+](C)(C)C (stereo not given) [methacholine]
inactive: A549-ACTB-RAB5A 0 | A549-CANX-COX4 0 | A549-GM130-SQSTM1 0 | A549-TP53BP1-CLTA 0 | A549-TUBA1B-RELA 0 | HepG2-ACTB-RAB5A 0 | HepG2-CANX-COX4 0 | HepG2-GM130-SQSTM1 0 | HepG2-TP53BP1-CLTA 0 | HepG2-TUBA1B-RELA 0 | WPMY1-ACTB-RAB5A 0 | WPMY1-CANX-COX4 0 | WPMY1-GM130-SQSTM1 0 | WPMY1-TP53BP1-CLTA 0 | WPMY1-TUBA1B-RELA 0

O=C(/C=C/c1ccc(OCc2ccccc2)cc1)c1c(O)cc(OCc2ccccc2)cc1OCc1ccccc1 [4,2,4'-Tribenzyloxy-6'-hydroxychalcone]
inactive: A549-ACTB-RAB5A 0 | A549-CANX-COX4 0 | A549-GM130-SQSTM1 0 | A549-TP53BP1-CLTA 0 | A549-TUBA1B-RELA 0 | HepG2-ACTB-RAB5A 0 | HepG2-CANX-COX4 0 | HepG2-GM130-SQSTM1 0 | HepG2-TP53BP1-CLTA 0 | HepG2-TUBA1B-RELA 0 | WPMY1-ACTB-RAB5A 0 | WPMY1-CANX-COX4 0 | WPMY1-GM130-SQSTM1 0 | WPMY1-TP53BP1-CLTA 0 | WPMY1-TUBA1B-RELA 0

CCOC(=O)[C@H](CCc1ccccc1)N[C@H]1CCc2ccccc2N(CC(=O)O)C1=O [benazepril]
inactive: A549-ACTB-RAB5A 0 | A549-CANX-COX4 0 | A549-GM130-SQSTM1 0 | A549-TP53BP1-CLTA 0 | A549-TUBA1B-RELA 0 | HepG2-ACTB-RAB5A 0 | HepG2-CANX-COX4 0 | HepG2-GM130-SQSTM1 0 | HepG2-TP53BP1-CLTA 0 | HepG2-TUBA1B-RELA 0 | WPMY1-ACTB-RAB5A 0 | WPMY1-CANX-COX4 0 | WPMY1-GM130-SQSTM1 0 | WPMY1-TP53BP1-CLTA 0 | WPMY1-TUBA1B-RELA 0

Cc1cc(C)nc(SCC(=O)Nc2ncc(Cc3cccc4ccccc34)s2)n1
inactive: A549-ACTB-RAB5A 0 | A549-CANX-COX4 0 | A549-GM130-SQSTM1 0 | A549-TP53BP1-CLTA 0 | A549-TUBA1B-RELA 0 | HepG2-ACTB-RAB5A 0 | HepG2-CANX-COX4 0 | HepG2-GM130-SQSTM1 0 | HepG2-TP53BP1-CLTA 0 | HepG2-TUBA1B-RELA 0 | WPMY1-ACTB-RAB5A 0 | WPMY1-CANX-COX4 0 | WPMY1-GM130-SQSTM1 0 | WPMY1-TP53BP1-CLTA 0 | WPMY1-TUBA1B-RELA 0

CC(=O)CCCCn1c(=O)c2c(ncn2C)n(C)c1=O [Pentoxifylline]
inactive: A549-ACTB-RAB5A 0 | A549-CANX-COX4 0 | A549-GM130-SQSTM1 0 | A549-TP53BP1-CLTA 0 | A549-TUBA1B-RELA 0 | HepG2-ACTB-RAB5A 0 | HepG2-CANX-COX4 0 | HepG2-GM130-SQSTM1 0 | HepG2-TP53BP1-CLTA 0 | HepG2-TUBA1B-RELA 0 | WPMY1-ACTB-RAB5A 0 | WPMY1-CANX-COX4 0 | WPMY1-GM130-SQSTM1 0 | WPMY1-TP53BP1-CLTA 0 | WPMY1-TUBA1B-RELA 0

NS(=O)(=O)c1cc2c(cc1Cl)N=C(CSCc1ccccc1)NS2(=O)=O [benzthiazide]
inactive: A549-ACTB-RAB5A 0 | A549-CANX-COX4 0 | A549-GM130-SQSTM1 0 | A549-TP53BP1-CLTA 0 | A549-TUBA1B-RELA 0 | HepG2-ACTB-RAB5A 0 | HepG2-CANX-COX4 0 | HepG2-GM130-SQSTM1 0 | HepG2-TP53BP1-CLTA 0 | HepG2-TUBA1B-RELA 0 | WPMY1-ACTB-RAB5A 0 | WPMY1-CANX-COX4 0 | WPMY1-GM130-SQSTM1 0 | WPMY1-TP53BP1-CLTA 0 | WPMY1-TUBA1B-RELA 0

Cn1c(=O)c2[nH]cnc2n(C)c1=O [Aminophylline]
inactive: A549-ACTB-RAB5A 0 | A549-CANX-COX4 0 | A549-GM130-SQSTM1 0 | A549-TP53BP1-CLTA 0 | A549-TUBA1B-RELA 0 | HepG2-ACTB-RAB5A 0 | HepG2-CANX-COX4 0 | HepG2-GM130-SQSTM1 0 | HepG2-TP53BP1-CLTA 0 | HepG2-TUBA1B-RELA 0 | WPMY1-ACTB-RAB5A 0 | WPMY1-CANX-COX4 0 | WPMY1-GM130-SQSTM1 0 | WPMY1-TP53BP1-CLTA 0 | WPMY1-TUBA1B-RELA 0

C[C@]12CC[C@@H]3c4ccc(O)cc4CC[C@H]3[C@@H]1CCC2=O [estrone]
inactive: A549-ACTB-RAB5A 0 | A549-CANX-COX4 0 | A549-GM130-SQSTM1 0 | A549-TP53BP1-CLTA 0 | A549-TUBA1B-RELA 0 | HepG2-ACTB-RAB5A 0 | HepG2-CANX-COX4 0 | HepG2-GM130-SQSTM1 0 | HepG2-TP53BP1-CLTA 0 | HepG2-TUBA1B-RELA 0 | WPMY1-ACTB-RAB5A 0 | WPMY1-CANX-COX4 0 | WPMY1-GM130-SQSTM1 0 | WPMY1-TP53BP1-CLTA 0 | WPMY1-TUBA1B-RELA 0

CCC1(C)OC(=O)N(C)C1=O (stereo not given) [paramethadione]
inactive: A549-ACTB-RAB5A 0 | A549-CANX-COX4 0 | A549-GM130-SQSTM1 0 | A549-TP53BP1-CLTA 0 | A549-TUBA1B-RELA 0 | HepG2-ACTB-RAB5A 0 | HepG2-CANX-COX4 0 | HepG2-GM130-SQSTM1 0 | HepG2-TP53BP1-CLTA 0 | HepG2-TUBA1B-RELA 0 | WPMY1-ACTB-RAB5A 0 | WPMY1-CANX-COX4 0 | WPMY1-GM130-SQSTM1 0 | WPMY1-TP53BP1-CLTA 0 | WPMY1-TUBA1B-RELA 0
